Screens (PubChem BioAssay)
Pf growth 96h – P. falciparum growth inhibition at 96 hours. P. falciparum luciferase reporter growth, 96 h. Potency, µM (series often up to 28.7 µM), for inactives: top-dose activity change, negative = inhibition, actives largely listed as inhibitors. actives 6.9% (n = 320,000). AID 504834; also: % is scaled to controls: 0 for no effect and ±100 for the full control effect
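Readout is luminescence from an integrated firefly luciferase in P. falciparum. Red cells, 2% hematocrit and 0.05% parasitemia final, were cultured with compound through two parasite generations (96 hours) at 37 C, 5% CO2.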
NS1 function inh – influenza NS1 inhibition; actives 0.4% (n = 270,000); Potency, µM (highest dose often 46.1 µM), without a hit: at the top dose activity, positive = more growth; AID 2326; calls by dose curve; also: actives are rising curves; nearly all actives have a fitted effect of over 50% in size
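In this qHTS, NS1 from influenza A is expressed in budding yeast, where it slows growth. Cells are switched from glucose to 2% galactose medium (pH 6.0, -URA), treated with compound, and growth recovery is read at OD600.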
Pf growth 48h – inhibits P. falciparum growth in the first generation, 48 h | P. falciparum luciferase growth in erythrocytes, 48 h | actives 5.9% (n = 310,000) | Potency, µM (top dose mostly 28.7 µM), for the others: at the highest dose activity change, negative = inhibition, usual class: inhibitors; also: % is scaled to controls: 0 for no effect and ±100 for the full control effect
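Luminescence readout; reporter = integrated firefly luciferase in P. falciparum. RBC culture at 2% hematocrit, 0.1% parasitemia final, 37 C/5% CO2; decreased signal taken as growth inhibition.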
HCV inhibitor – blocks hepatitis C virus; actives 3.4% (n = 340,000); Potency, µM (doses to about 41.8 µM), inactives show at the top dose activity change, negative = inhibition, hits mostly inhibitors; Huh7.5.1 HCVcc-Cre infection, luciferase reporter, 44 h; also: % is scaled to controls: 0 for no effect and ±100 for the full control effect
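Compounds are dispensed onto cells plated 4 h earlier at 1,000 per well, with HCVcc-Cre virus (about 0.5 moi) added next. Following 44 h of culture, luminescent signal is measured for 15 sec after 15 min with substrate at room temperature.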
VACV Venus inh – inhibitors of vaccinia virus (Venus reporter); Potency, µM (series often up to 36.5 µM), inactives show top-dose activity change, negative = inhibition, hits mostly inhibitors; Vaccinia virus Venus reporter expression, fluorescence; AID 720580; actives 0.46% (n = 330,000); calls by dose curve; tested in A549 cells; also: % is scaled to controls: 0 for no effect and ±100 for the full control effect; nearly all actives have a fitted effect of over 30% in size
Vaccinia mCherry – inhibitors of vaccinia virus infection (mCherry reporter signal). actives 0.63% (n = 310,000). AID 720579. Vaccinia virus mCherry reporter infection, fluorescence. Potency, µM (series often up to 36.5 µM), for the others: at the top dose activity change, negative = inhibition, usual class: inhibitors; calls by dose curve; tested in A549 cells; also: % is scaled to controls: 0 for no effect and ±100 for the full control effect; nearly all actives have a fitted effect of over 35% in size
Starred values were filed as active, the others as inactive; i = inactive; ? = inconclusive; nt = not tested or not shown; [ ] = another dose, or the depositor's remark. An excerpt weighted towards active compounds, which were near 11% of everything screened. Unless noted, calls follow the shape of the dose curve; as a rule, active = well fitted inhibition curve with a large enough effect; inconclusive = small, poorly fitted or top-dose-only effect, or another doubt; inactive = no such curve, though single readings can be large or run the other way. Potency is read from the fitted curve at half-maximal effect.

SMILES	Pf growth 96h	NS1 function inh	Pf growth 48h	HCV inhibitor	VACV Venus inh	Vaccinia mCherry
O=c1c2ccccc2nc(N/N=C/c2ccc(O)cc2)n1O	3%	-9%	?	-4%	-9%	nt
CCOc1ccc2c(c1)OC(c1ccc(C)cc1)(C(F)(F)F)NC2=O (configuration not stated)	3.3µM*	17%	1µM*	-18%	?	?
CN1CCC(=O)N([C@H](CSc2ccccc2)Cc2ccccc2)CC1	?	18%	1%	19%	-6%	-29%
COc1ccccc1N(CC(=O)NC1CCCCC1)C(=O)CCC(=O)Nc1nccs1	?	4%	?	21%	-9%	-1%
O=C1C(=O)c2cccnc2-c2ncccc21	nt	nt	nt	nt	14µM*	6.3µM*
O=C(NCCc1ccccc1)c1ccc(NC(=O)C2CCC2)cc1	nt	nt	nt	0.63µM*	-10%	-5%
COc1ccc(S(=O)(=O)N2CCCC2=O)cc1N(C)S(C)(=O)=O	?	9%	10%	20%	nt	nt
COc1cc(C2c3[nH]c4ccccc4c3C[C@H]3C(=O)N(CCO)CC(=O)N23)cc(OC)c1OC (some centres not stated)	-9%	8%	?	19%	-19%	-29%
C=CCSc1nc2nc(C)cc(C)n2n1	0.33µM*	2%	8%	?	nt	nt
Cc1cccc2sc(NC(=O)c3cccc(S(=O)(=O)N4CCc5ccccc54)c3)nc12	35%	10%	-9%	?	-4%	-11%
Cc1ccc(C)c(OCCC(=O)Nc2ccc(S(=O)(=O)N3CCCC3)cc2)c1	9.3µM*	nt	?	8.9µM*	nt	nt
Cc1cc2c(cc1C)CSC(c1c(O)ccc3ccccc13)SC2	nt	-31%	12µM*	?	?	-21%
Cc1ccc(CN2CCN(CC(=O)N3CCC4(CC3)OCCO4)C2=O)cc1	3.7µM*	-6%	nt	-3%	-10%	-14%
COCCCNC(=O)c1ccc2c3c(onc13)-c1ccccc1C2=O	-24%	0%	-88%	?	90%	10%
CCOC(=O)C1CCN(C(=O)c2ccc3c(c2)NC(=O)/C(=C\c2ccc(C)cc2)S3)CC1	?	11%	?	?	nt	nt
COc1cccc(C(=O)N2CCC(c3nc4ccccc4s3)CC2)c1	nt	nt	nt	nt	-15%	-20%
CC(C)OP(=O)(c1ccc(N(C)C)cc1)C(Nc1ccccc1)c1cccnc1 (configuration not stated)	0%	-6%	?	14%	-15%	i
Cc1cccc(N2CCN(C(=O)C3CC(=O)N(c4ccc5c(c4)OCCO5)C3)CC2C)c1 (configuration not stated)	-11%	nt	-29%	11µM*	nt	nt
Fc1ccc(-[n+]2nc(Nc3ccccc3)sc2-c2c3ccccc3cc3ccccc23)cc1	?	nt	?	-8%[8.37 µM]	?	-13%
CCOc1cccc(-c2cc(-c3n[nH]c(=S)n3CC)c3ccccc3n2)c1	12µM*	10%	13µM*	-24%	nt	nt
Cc1cccc(C)c1NC(=O)CSc1nc2ccccc2c(=O)[nH]1	0.41µM*	-2%	0%	?	nt	nt
CCc1ccccc1NC(=O)Cn1c(=O)oc2ccccc21	nt	nt	nt	nt	-13%	-21%
COCCn1c(=O)c2c(nc3n2CCCN3Cc2ccccc2)n(C)c1=O	30%	-4%	-29%	3%	-12%	-1%
O=C1/C(=C/c2ccc(O)c(O)c2)SC(=S)N1Nc1ccccc1	147%	nt	?	?	i	164%
COc1ccc(NC(=O)C2CCN(S(=O)(=O)c3ccc(N4CCCC4=O)cc3)CC2)c(OC)c1	?	8%	?	4%	-6%	-10%
SMILES	Pf growth 96h	NS1 function inh	Pf growth 48h	HCV inhibitor	VACV Venus inh	Vaccinia mCherry
COc1ccc(C2=NOC(Cn3nc(C(=O)NCc4cccs4)cc3-c3ccccc3)C2)cc1 (configuration not stated)	?	nt	?	10µM*	-9%	-11%
COc1ccc(-c2[nH]ncc2CN2CCCC(C(=O)c3ccc(OC)cc3OC)C2)cc1 (configuration not stated)	0.83µM*	0%	13µM*	8%	-9%	-5%
Cn1cc(S(=O)(=O)N2CCc3ccccc32)cc1C(=O)NC(C)(C)C	6%	6%	?	?	-10%	i
CCN(CC)C(=O)c1ccc(Nc2nnc(-c3ccc(C)c(S(=O)(=O)NC)c3)c3ccccc23)cc1	nt	nt	nt	nt	-6%	-15%
N/C(=N\OC(=O)c1ccc([N+](=O)[O-])cc1Cl)c1ccccn1	?	-19%	117%	?	?	2.8µM*
Cc1c(OC(C)C(=O)NCC(O)c2ccccc2)ccc2c3c(c(=O)oc12)CCC3 (configuration not stated)	10µM*	-15%	13µM*	?	nt	nt
NNC(=O)c1ccc(OCC2CC(c3ccc(Cl)cc3)=NO2)cc1 (configuration not stated)	?	12%	8.3µM*	?	?	-26%
CCOc1ccc(-c2ccc(/C=C3/C(=N)N4C(C)=CSC4=NC3=O)o2)c([N+](=O)[O-])c1	-18%	9%	0%	-10%	-1%	-23%
COc1c(N2CCN(C(=S)NCc3ccccc3)C(C)C2)c(F)cc2c(=O)c(C(=O)O)cn(C3CC3)c12 (configuration not stated)	2.9µM*	20%	9.3µM*	10µM*	13µM*	nt
CCCN1CC(=O)N2C(c3cccc(OC)c3OC)c3[nH]c4ccccc4c3C[C@H]2C1=O (some centres not stated)	4.1µM*	7%	9.3µM*	-5%	nt	nt
COc1cccc(-c2nnc3sc(-c4ccccc4)nn23)c1	3.3µM*	-9%	?	?	nt	nt
CCSc1nnc(NC(=O)COc2ccccc2[N+](=O)[O-])s1	169%	nt	121%	10%	-24%	-10%
C=C1CCC[C@]2(C)C[C@H]3OC(=O)C(CN4CCCCC4CO)[C@H]3CC12 (some centres not stated)	?	?	?	-17%	2.5µM*	3.2µM*
CCOc1cc(N2CCOCC2)c(OCC)cc1NC(=O)Cc1ccccc1OC	7.4µM*	5%	?	-17%	-27%	nt
CCOC(=O)c1c(C)[nH]c(C)c1C(=O)COC(=O)c1ccc(S(=O)(=O)N(CC)CC)cc1	?	0%	?	25µM*	nt	nt
COC(=O)[C@@]1(Cc2ccc(OC)cc2)[C@H]2c3cc(C(=O)N4CCCC4)n(CCc4c[nH]c5ccccc45)c3C[C@H]2CN1C(=O)c1ccccc1	nt	nt	nt	nt	-18%	-12%
CC(=O)c1ccc(OCCCC(=O)Nc2cccc(S(=O)(=O)N3CCCCCC3)c2)cc1	nt	nt	nt	?	-13%	-24%
COc1ccccc1C1C2C(=O)N(c3ccccc3)C(=O)C2ON1c1ccccc1 (configuration not stated)	8.3µM*	2%	1%	7%	nt	nt
Nc1ncnc2c1ncn2C1OC(CO)C(O)C1O (configuration not stated)	54%	-4%	9%	15%	6%	-6%
COC(=O)CC1(C(=O)OC)Oc2ccc(Br)cc2C(=O)N1c1ccc(Br)cc1Cl (configuration not stated)	12µM*	10%	?	?	?	-26%
O=C1CC(NCc2cccs2)C(=O)N1c1ccc(Cl)cc1 (configuration not stated)	nt	-13%	nt	3%	-11%	nt
